# VACV Venus inh = qHTS for Stage-Specific Inhibitors of Vaccinia Orthopoxvirus: Venus Reporter Primary qHTS | Vaccinia virus Venus reporter expression, fluorescence | Potency, µM (titrated, usually from 36.5 µM), inactives show top-dose activity change, negative = inhibition, most hits filed as inhibitors | 330,000 tested, 0.46% active; calls by dose curve; tested in A549 cells; note: potency is the fitted concentration of half-maximal effect; % is set by controls: 0 for no effect and ±100 for the full control effect; nearly all actives have a fitted effect of over 30% in size
# VACV mCherry inh = qHTS for Stage-Specific Inhibitors of Vaccinia Orthopoxvirus: mCherry Reporter Primary qHTS | Vaccinia virus mCherry reporter infection, fluorescence | Potency, µM (top dose mostly 36.5 µM), without a hit: at the top dose activity change, negative = inhibition, most hits filed as inhibitors | 310,000 tested, 0.63% active; calls by dose curve; tested in A549 cells; note: potency is the fitted concentration of half-maximal effect; % is set by controls: 0 for no effect and ±100 for the full control effect; nearly all actives have a fitted effect of over 35% in size
# Cycloheximide cs = Cycloheximide Counterscreen for Small Molecule Inhibitors of Shiga Toxin | cell reporter, cycloheximide protein synthesis inhibition counterscreen | AID 2314, 2010 | max response, % | 300,000 tested, 12% active; in the data active = max response mostly above about 13%, no sharp cut-off; inactive = mostly below about 14%; note: read at 38.3 µM for the half of the compounds with a filed dose; 0% is about no effect
# LASV entry inh = qHTS for Inhibitors of binding or entry into cells for Lassa Virus. Lassa virus pseudotype entry inhibition, cell reporter. Potency, µM (titrated, usually from 37.9 µM), without a hit: at the top dose activity change, negative = inhibition, most hits filed as inhibitors. 300,000 tested, 1.2% active. AID 540256, 2011; calls by dose curve; tested in HEK293 cells; note: potency is the fitted concentration of half-maximal effect; % is set by controls: 0 for no effect and ±100 for the full control effect; nearly all actives have a fitted effect of over 50% in size
# Marburg entry inh = qHTS for inhibitors of binding or entry into cells for Marburg Virus; Marburg virus pseudotyped entry inhibition, cell reporter; Potency, µM (series often up to 37.8 µM), inactives show at the highest dose activity change, negative = inhibition, hits mostly inhibitors; 300,000 tested, 1.8% active; AID 540276, 2011; calls by dose curve; tested in HEK293 cells; note: potency is the fitted concentration of half-maximal effect; % is set by controls: 0 for no effect and ±100 for the full control effect
# Shiga toxin inh = A qHTS for Small Molecule Inhibitors of Shiga Toxin. Vero cells, Shiga toxin protein synthesis inhibition reporter. inhibition, % at 38.7 µM. 290,000 tested, 9.2% active; in the data active = inhibition mostly above about 28%, no sharp cut-off; inactive = mostly below about 43%; note: 0% is about no effect
# * marks the source's active call; other numbers are inactive results; i = inactive; ? = inconclusive; nt = no result shown; [ ] = another dose, or the depositor's remark. Many of the other results were omitted from the sample, so hits are more common in it than they were.
SMILES,VACV Venus inh,VACV mCherry inh,Cycloheximide cs,LASV entry inh,Marburg entry inh,Shiga toxin inh
COc1ccc(C(=O)c2ccccc2)cc1,2%,i,31*,-21%,?,45
CCc1nnc2n1N=C(c1ccc(-c3ccc(Cl)cc3Cl)o1)CS2,nt,nt,nt,nt,0%,nt
Cc1ccc(/C=N/NC(=O)c2ccc3ccccc3c2)s1,nt,nt,28*,nt,nt,47*
Cc1ccc(C)c(N2CCN(C(=O)Cn3cnc4sc(C)c(S(=O)(=O)N5CCN(c6ncccn6)CC5)c4c3=O)CC2)c1,-22%,-35%,nt,-23%[46.1 µM],?,nt
CCc1cc2c(=O)n(Cc3ccco3)c(SCC(=O)N3CCCc4ccccc43)nc2s1,nt,nt,19*,?,?,48
O=C(/C=N/O)Nc1cccnc1,-4%,-8%,-3,-4%,?,18
COc1ccc(C)cc1NC(=O)c1sc2nc(-c3ccc(F)cc3)cn2c1C,-18%,-27%,nt,?,nt,nt
CCN(CC)CCN1C(=O)c2ccccc2NC1c1ccc(N(C)C)cc1 (configuration not stated),-13%,nt,30,-21%,-6%[46.1 µM],66
c1ccc2nc(C3=NCCN3)ccc2c1,nt,nt,nt,?,9%,nt
COC(=O)c1ccc(NC(=S)NC2CCCCC2C)cc1 (configuration not stated),?,-22%,25*,?,2%,16
NC(=O)COC(=O)c1ccc(-c2ccccc2)cc1,-4%,i,17*,11%[46.1 µM],0%[46.1 µM],64*
CCOc1ccccc1N1CCN(C(=O)c2ccccc2SCC(=O)N2CCCC2)CC1,-7%,-16%,15*,-1%,-26%,27*
Cc1ccc2nc(C3CCCN3Cc3nc(CCC(C)C)no3)[nH]c2c1 (configuration not stated),0%,i,4,-1%[46.1 µM],?,81
O=C(NCc1cccnc1)C(=O)Nc1ccc2c(c1)OCO2,-6%,-8%,18*,?,-25%[46.1 µM],28
CC(Oc1ccc(Cl)cc1)C(=O)Nc1nccs1 (configuration not stated),nt,nt,17*,10%,9%,56*
Cc1ccc(-n2nc(CO)c(C(=O)NCCC(C)C)n2)cc1C,-29%,-25%,nt,27%[46.1 µM],-5%[46.1 µM],nt
O=C(Cc1ccccc1)c1ccc(Cl)cc1,-2%,-12%,32*,-34%,?,60*
Cc1ccc(-c2c[n+](CC(=O)c3ccc(Br)cc3)c3n2CCCCC3)cc1,-14%,-27%,10,?,10µM*,28
Brc1ccc[n+](CCc2ccccc2)c1,-20%,-9%,nt,nt,nt,nt
COC(=O)C1=C(C)NC(=O)/C1=C\c1ccc2c(c1)OCO2,nt,nt,34*,16%,0%,14
Cc1ncsc1CCOC(=O)c1ccc([N+](=O)[O-])cc1,-20%,-21%,25*,14%,-3%,41*
SCc1nc2ccccc2[nH]1,-11%,-22%,nt,nt,nt,nt
C[C@H](CO)N1C[C@H](C)[C@@H](CN(C)S(=O)(=O)c2ccccc2)OCc2cnnn2CCCC1=O,9%,i,nt,nt,nt,nt
NC(=O)c1c(NC(=O)CN2CCOCC2)sc2c1CCC2,56%,nt,7,-7%,31%,-6
CCCCC1CCC(C(=O)N2CC(=O)Nc3ccc(Cl)cc3C2c2ccc(F)cc2)CC1 (configuration not stated),-12%[7.34 µM],-20%[7.34 µM],nt,-23%[46.1 µM],?,nt
SMILES,VACV Venus inh,VACV mCherry inh,Cycloheximide cs,LASV entry inh,Marburg entry inh,Shiga toxin inh
O=C(/C=C/c1cc([N+](=O)[O-])ccc1OC(F)F)Nc1cccc(OC(F)F)c1,-22%,-3%,-3,4%,-5%,-8
Cc1ccc2nc(-c3ccc(-c4ccccn4)s3)cn2c1,-7%,-13%,45*,?,?,69*
CSc1nc(-c2ccco2)nn1C(=O)c1ccco1,nt,nt,-4,3%,3%,-15
NC(=O)c1c(NC(=O)c2ccncc2)sc2c1CCCCCC2,-20%,?,12*,7%[46.1 µM],?,26
O=C(C(=O)N1CCN(c2ccc([N+](=O)[O-])cc2)CC1)c1cn(CC(=O)N2CCOCC2)c2ccccc12,-18%,-16%,-3,-1%,-21%,-13
CCCCc1nc2cc(C(=O)N3CCNC(=O)C3)ccc2o1,nt,nt,14*,nt,nt,1
O=C(Nc1ccon1)c1csc2c1CCCC2,nt,nt,2,-1%,?,30
N#Cc1ccc(-c2csc(NNC(=O)c3ccc(Br)cc3)n2)cc1,14µM*,nt,6,-21%,?,16
COc1ccc(CCNC(=O)C(=O)NCC(c2ccc3c(c2)OCO3)N2CCOCC2)cc1 (configuration not stated),4%,-10%,nt,1%[46.1 µM],nt,nt
COc1ccc(-c2cn3c(C)c(C(=O)NC(C)(C)C)sc3n2)cc1,-29%,i,30*,nt,nt,41*
O=C(Nc1cccnc1Cl)c1ccc(Cl)c([N+](=O)[O-])c1,-16%,-26%,6,0%,-2%,17
CN(C)C(CNC(=O)c1sc2ccccc2c1Cl)c1ccco1 (configuration not stated),-7%,-11%,nt,nt,nt,nt
COc1ccc(C(=O)NC(C(=O)NCCc2ccc3c(c2)OCCO3)C(C)C)cc1 (configuration not stated),-7%,0%,21*,nt,nt,74*
NC(=O)c1c(NC(=O)c2cc(-c3ccc(F)cc3)on2)sc2c1CCCC2,-2%,2%,nt,17%[46.1 µM],6%[46.1 µM],nt
Cc1ccc(S(=O)(=O)N2C[C@@]3(O)Cn4c(=O)ccc(=O)n4C[C@@]3(OC(=O)NCc3ccccc3F)C2)cc1,-5%,-9%,nt,nt,nt,nt
CCCn1nnc2ccccc2c1=O,nt,nt,7,2%,6%,-7
CC(C)COC(=O)c1ccc(NC(=O)C2C3CCC(C3)C2C(=O)O)cc1 (configuration not stated),-14%,nt,62*,-16%,-5%[46.1 µM],74*
Cc1nc(-c2ccccn2)sc1C(=O)O,1%,-3%,4,11%,?,18
COC(=O)C(N)Cc1ccc(O)cc1 (configuration not stated),nt,nt,-7,-19%,-7%,-6
O=C(c1ccccc1)c1cc2c(cc1[N+](=O)[O-])OCCO2,nt,nt,12*,nt,nt,16
O=C(O)c1nn(CCOc2ccccc2F)c(=O)c2ccccc12,-24%,-8%,12*,-62%,-1%[46.1 µM],26
O=C(Nc1ccccc1)Nc1ccc(Cl)c([N+](=O)[O-])c1,nt,nt,37*,?,?,81*
Cc1ccc(NC(=O)Nc2ccc(S(N)(=O)=O)cc2)cc1,-8%,-8%,30*,4%,?,49*
Cc1ccc(CC(=O)Nc2ccc(C(=O)N3CCCCC3)cc2)cc1,-9%,-20%,9,-25%,-26%[46.1 µM],22
NC(=O)c1c(NC(=O)c2ccncc2)sc2c1CCCC2,?,-26%,22*,nt,nt,95*
CC(C)=CCC12Oc3cc(O)ccc3C1(O)Oc1cc3c(c(O)c1C2=O)C=CC(C)(C)O3 (configuration not stated),-3%,-12%,nt,nt,nt,nt
CC(=O)NC(C)(c1ccccc1)c1nc(-c2cnc3ccccc3c2)cs1 (configuration not stated),-11%,21%,nt,nt,nt,nt

# Screens: PubChem, National Center for Advancing Translational Sciences (NCATS)
